Common to all, as to test: NCI-60 one-dose screen, 48 h (100 = growth as untreated, 0 = no growth, -100 = all killed)
In one test the test system is HCT-15 colon. Conditions: 10 µM unless noted.
The next test concerns SNB-75 CNS. Conditions: 10 µM unless noted.
For another test, the system named is SNB-19 CNS. The conditions noted are these: 10 µM unless noted.
The test system of the next test is U251 CNS. Conditions: 10 µM unless noted.
The next test relates to SK-MEL-5 melanoma. The conditions noted are these: 10 µM unless noted.
Another test deals with UACC-62 melanoma. The conditions noted are these: 10 µM unless noted.
A further test concerns LOX IMVI melanoma. Conditions: 10 µM.
A further test concerns SK-MEL-28 melanoma. The conditions noted are these: 10 µM unless noted.
In a further test the test system is SK-MEL-2 melanoma. The conditions noted are these: 10 µM unless noted.
A further test deals with SN12C renal. The conditions noted are these: 10 µM unless noted.
A further test has as its system UO-31 renal. The conditions noted are these: 10 µM unless noted.
Another test relates to TK-10 renal. The conditions noted are these: 10 µM unless noted.
The next test deals with ACHN renal. The conditions noted are these: 10 µM unless noted.
For another test, the system named is CAKI-1 renal. Conditions: 10 µM unless noted.
A further test deals with A498 renal. Conditions: 10 µM unless noted.
The test system of the next test is CCRF-CEM leukemia. The conditions noted are these: 10 µM unless noted.
A further test has as its system MOLT-4 leukemia. Conditions: 10 µM unless noted.
The next test has as its system PC-3 prostate. The conditions noted are these: 10 µM unless noted.
The test system of a further test is EKVX NSCLC. Conditions: 10 µM unless noted.

About 83,000 compounds went through this panel and 20% of them were active in at least one assay; those are over-represented in the sample as a whole.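 Each cell line was grown in a 96-well plate and treated with one concentration of compound for 48 hours. Values below 10 were considered active.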 A number with no mark means an inactive call. Activity calls are given as the source filed them.

With `C1C[S+]2CC[S+]1CC2`, the growth in the test with HCT-15 colon is 105%; with SNB-75 CNS, 117%; with SNB-19 CNS, 103%; in the test with U251 CNS, 96.4%; with SK-MEL-5 melanoma it was 98.8%; in the test with UACC-62 melanoma, 104%. Further, the growth in the test on LOX IMVI melanoma is 95.8%; in the test with SK-MEL-28 melanoma, 118%; in the test with SK-MEL-2 melanoma it was 101%; with SN12C renal it was 101%; with UO-31 renal, 106%; in the test on TK-10 renal, 97.9%. Further, the growth is 99.2% with ACHN renal; 108% with CAKI-1 renal; 105% in the test with A498 renal; 89.9% in the test with CCRF-CEM leukemia; 100% with MOLT-4 leukemia.
Turning to `N#C/C(=C\c1ccc(C#N)cc1)C(=O)c1ccccc1`, the growth with HCT-15 colon is 95.7%; in the test on SNB-75 CNS, 77.8%; in the test with SNB-19 CNS it was 93.4%; in the test with U251 CNS, 94.3%; in the test on PC-3 prostate, 87.6%; in the test on SK-MEL-5 melanoma it was 106%. For the same compound, the growth in the test with UACC-62 melanoma was 92.8%; with LOX IMVI melanoma, 98.8%; in the test with SK-MEL-28 melanoma it was 121%; in the test with SK-MEL-2 melanoma it was 101%; in the test with EKVX NSCLC, 109%; with SN12C renal, 95.7%. Also, the growth in the test on UO-31 renal is 89.1%; in the test with TK-10 renal, 132%; in the test on ACHN renal it was 101%; in the test on A498 renal, 118%; in the test on CCRF-CEM leukemia it was 92.9%.
Turning to `CC(=O)NC(O)C(Cl)Cl` (centres undefined), the growth in the test with HCT-15 colon is 102%; in the test on SNB-75 CNS, 103%; in the test with SNB-19 CNS, 106%; with PC-3 prostate, 96.4%; in the test with SK-MEL-5 melanoma it was 102%; in the test on UACC-62 melanoma, 106%. Moreover, the growth was 87.8% in the test on LOX IMVI melanoma; 103% in the test with SK-MEL-28 melanoma; 100% with SK-MEL-2 melanoma; 110% with SN12C renal; 92.8% with UO-31 renal; 97.3% with TK-10 renal. For the same compound, the growth in the test on ACHN renal is 105%; in the test with CAKI-1 renal it was 92.3%; with A498 renal it was 94.3%; in the test on CCRF-CEM leukemia, 99.4%; in the test on MOLT-4 leukemia it was 104%.
Take `Clc1cccc(Cl)c1CSc1nc2ccccc2n2cccc12`: the growth in the test with HCT-15 colon was 68.2%; in the test with SNB-75 CNS, 86.5%; in the test with SNB-19 CNS, 105%; in the test on U251 CNS it was 95.3%; in the test with PC-3 prostate it was 96.5%; in the test on SK-MEL-5 melanoma, 103%. Besides, the growth was 96.3% in the test on UACC-62 melanoma; 96.4% with LOX IMVI melanoma; 103% with SK-MEL-28 melanoma; 102% with SN12C renal; 71.8% in the test with UO-31 renal; 103% with TK-10 renal. Also, the growth was 97.3% in the test on ACHN renal, 115% in the test on A498 renal, 100% in the test on CCRF-CEM leukemia and 92.9% in the test with MOLT-4 leukemia.
As for `CCCCNc1ccc(-c2ccc(NCCCC)cc2)cc1`, the growth is 50.6% in the test on HCT-15 colon; 83% in the test on SNB-75 CNS; 77.3% with SNB-19 CNS; 64.2% in the test with U251 CNS; 71.7% in the test on PC-3 prostate; -40.7% (active) in the test with SK-MEL-5 melanoma. The growth is 42.8% in the test with UACC-62 melanoma; 25.9% in the test on LOX IMVI melanoma; 71.5% with SK-MEL-28 melanoma; 101% with SK-MEL-2 melanoma; 81.4% with SN12C renal; 58.8% in the test on UO-31 renal. The growth in the test with TK-10 renal is 92%; with ACHN renal it was 71.1%; in the test with CAKI-1 renal it was 64.8%; in the test with A498 renal, 59.7%; in the test with CCRF-CEM leukemia, 51.9%; in the test with MOLT-4 leukemia, 68.8%.
For the compound `CC(=O)OC(C)c1cccc(C#N)c1` (centres undefined), the growth in the test on HCT-15 colon was 105%; in the test on SNB-75 CNS, 89.7%; in the test on SNB-19 CNS it was 105%; in the test with U251 CNS it was 99%; in the test with PC-3 prostate it was 96.4%; with SK-MEL-5 melanoma it was 99.1%. For the same compound, the growth in the test on UACC-62 melanoma is 104%; with LOX IMVI melanoma it was 101%; in the test with SK-MEL-28 melanoma, 114%; in the test with SK-MEL-2 melanoma, 110%; in the test with SN12C renal, 99.1%; in the test with UO-31 renal, 85.1%. Also, the growth in the test with TK-10 renal was 110%; in the test with ACHN renal, 113%; with CCRF-CEM leukemia, 97.7%; in the test with MOLT-4 leukemia, 102%.
With `CC(C)(N)CO[C@H]1C[C@H]2CC[C@@]1(C)C2(C)C`, the growth is 90.7% with HCT-15 colon; 89.3% with SNB-75 CNS; 103% in the test with SNB-19 CNS; 96.6% in the test on U251 CNS; 88.8% with PC-3 prostate; 86.1% in the test with SK-MEL-5 melanoma. The growth was 101% in the test on UACC-62 melanoma; 98.6% with LOX IMVI melanoma; 94.7% with SK-MEL-28 melanoma; 108% in the test on SK-MEL-2 melanoma; 100% with SN12C renal; 91.8% in the test on UO-31 renal. For the same compound, the growth was 105% in the test on TK-10 renal; 100% in the test with ACHN renal; 97% in the test with CAKI-1 renal; 81.7% with A498 renal; 105% in the test with CCRF-CEM leukemia; 107% in the test with MOLT-4 leukemia.
On to `CC(=O)C[n+]1ccc(C)cc1Sc1ccccc1C`, for which the growth in the test on HCT-15 colon is 97.1%; in the test with SNB-75 CNS, 76%; in the test on SNB-19 CNS, 91.1%; with U251 CNS it was 93.3%; in the test on SK-MEL-5 melanoma, 92%; with LOX IMVI melanoma it was 86.6%. Besides, the growth in the test on SK-MEL-28 melanoma was 104%; in the test on SK-MEL-2 melanoma, 127%; in the test on EKVX NSCLC, 103%; in the test with SN12C renal, 64.8%; in the test with UO-31 renal, 78.5%; in the test on TK-10 renal, 106%. For the same compound, the growth is 97.1% in the test on ACHN renal; 102% with CAKI-1 renal; 127% with A498 renal; 1.97% (active) in the test with CCRF-CEM leukemia; 54.7% in the test with MOLT-4 leukemia.
Turning to `NNC(=O)c1ccccc1N`, the growth is 110% in the test with HCT-15 colon; 87.9% in the test with SNB-75 CNS; 114% in the test on SNB-19 CNS; 106% in the test with U251 CNS; 101% in the test with PC-3 prostate; 107% in the test with SK-MEL-5 melanoma. Further, the growth in the test on LOX IMVI melanoma is 105%; in the test on SK-MEL-28 melanoma it was 117%; in the test with SK-MEL-2 melanoma it was 168%; in the test with EKVX NSCLC, 110%; with SN12C renal, 108%; in the test on UO-31 renal, 99.2%. In addition, the growth in the test with TK-10 renal was 129%; in the test on ACHN renal, 111%; with CAKI-1 renal, 104%; in the test on A498 renal, 140%; in the test with CCRF-CEM leukemia, -39.5% (active); with MOLT-4 leukemia it was 112%.

(Values after PubChem BioAssay (NCI).)
